PubChem BioAssay AID2326 (National Center for Advancing Translational Sciences (NCATS), 2010)
The whole screen tested about 270,000 compounds, of which about 1,100 (0.41%) were called active. About 3% were inconclusive and are not listed. Calls follow the shape of the full dose curve. The sample as a whole holds a higher share of actives than the screen did.

test: qHTS Assay for Inhibitors of Influenza NS1 Protein Function; details: series mostly up to 46.1 µM; activity, positive = more growth: at the top concentration; also: actives are rising curves; nearly all actives have a fitted effect of over 50% in size
Text: NIH Chemical Genomics Center [NCGC]
NIH Molecular Libraries Probe Centers Network [MLPCN]
Assay Submitter (PI): Daniel Engel
Influenza is a world-wide public health problem and emerging forms of the virus have the potential to cause a pandemic of equal or greater magnitude to the outbreaks recorded in 1918, 1957 or 1968. Vaccine development is proceeding and there also exist two classes of anti-influenza compounds. However these therapeutic modalities are neither fully effective nor widely enough available to fulfill global needs. In addition their potential usefulness against newly emergent strains is not known. Efforts are needed to develop novel agents against influenza virus, including broad-spectrum agents. Identification of small molecules that inhibit NS1 function either directly or by interfering with specific cellular pathways may be a key to increasing our defense against the virus.
We have miniaturized and optimized a cell based assay in which NS1 from influenza A is expressed in the budding yeast S. cerevisiae. NS1 is a multi-functional protein that counters the host innate immune response and facilitates viral versus cellular gene expression. Expression of NS1 causes a pronounced slow growth phenotype in yeast due to its intrinsic molecular activities. Small molecules that suppress the slow growth phenotype can be identified by a straightforward growth recovery assay using optical density (OD) as the measurement. The same yeast strain not expressing NS1 was used as positive control in the yeast growth recovery assay.
The yeast S. cerevisiae control and NS1 expressing cells were kindly supplied by laboratory of Dr. Daniel Engel, University of Virginia. Yeast starter cultures were stored in single use aliquots at -80C.
1. Yeast culture medium per liter: 1.2 g Yeast Nitrogen Base (w/out amino acids and Ammonium Sulphate), 5.0g Ammonium Sulphate, 0.77g -URA DO (drop-out) Supplement, adjust pH to 6.0. Adjust to 2% glucose prior to inoculating with yeast.
2. Yeast assay medium: 1.2 g Yeast Nitrogen Base (w/out amino acids and Ammonium Sulphate), 5.0g Ammonium Sulphate, 0.77g -URA DO (drop-out) Supplement, adjust pH to 6.0. Adjust to 2% D-galactose prior to inoculating with yeast.
1. Inoculate 100 mls of yeast culture medium with 1 ml of frozen yeast aliquote. Incubate overnight at 30C, 250RPM.
2. Harvest overnight culture at 4000 RPM and wash pellet with 15 mls H2O 3x.
3. Re-suspend washed pellet in 10 mls of yeast assay medium.
4. Prepare a 1:100 dilution of re-suspended culture in yeast assay medium.
5. Dispense 3.5 ul per well of reagents in step 4 in columns 2-48 in a black clear bottom 1536 well plate.
6. Dispense 3.5 ul per well of yeast assay medium in column 1 only.
7. Transfer 23 nl of compound per well.
8. Dispense 3.5 ul per well of yeast assay medium in columns 1-48.
9. Read plate using Viewlux protocol for optical density 600 (OD600) using excitation filter 600nm.
Potency is read from the fitted curve at half-maximal effect.

Structure (SMILES)	activity, positive = more growth	Potency
CSc1nnc(NC(=O)c2nc(S(=O)(=O)Cc3ccc(C)cc3)ncc2Cl)s1	9.05% (inactive)	–
C1=C(N2CCOCC2)/C(=C/c2nc3ccccc3[nH]2)CC1	–	3.98 µM (active)
CC(=O)Oc1ccc(-c2cccc(C(=O)N3CCCCC3)c2)cc1	-31% (inactive)	–
O=C(Cc1cccs1)NCc1cccc(C(F)(F)F)c1	2.72% (inactive)	–
Cc1cccc(N=C2NN=C(c3c[nH]c4ccccc34)CS2)c1	–	14.1 µM (active)
O=c1c2cc(Br)ccc2nc(-c2cccc(Cl)c2)n1O	-81% (inactive)	–
COc1ccc(CNC(=O)CCC(=O)Nc2nnc(C(C)C)s2)cc1	2.26% (inactive)	–
COc1ccc(-n2c(C)cc(C(=O)CSc3nnc(-c4cccs4)o3)c2C)cc1	–	11.2 µM (active)
O=C(CSc1nnnn1C1CCCC1)N1CCCCC1	4.51% (inactive)	–
COC(=O)c1c(NC(=O)CCCC(=O)O)sc2c1CCCCC2	-1.9% (inactive)	–
COc1ccc(CNC(=O)[C@H](Cc2c[nH]c3ccccc23)NC(C)=O)cc1OC	4.97% (inactive)	–
CCCN1CCn2c3c(c4cc(Br)ccc42)CCCC31 (configuration not stated)	-7.34% (inactive)	–
Cn1c(=O)c(=O)n(C)c2cc(S(=O)(=O)CCC(=O)N3CCCCC3)ccc21	6.48% (inactive)	–
COc1ccc(Nc2ncnc3ccc(Br)cc23)c(OC)c1	-47.8% (inactive)	–
COc1cnc(-c2ccccn2)nc1Oc1ccc(C(C)(C)C)cc1	-1.08% (inactive)	–
COc1ccc(CC(=O)N/N=C/c2cc([N+](=O)[O-])cc(Br)c2O)cc1	5.43% (inactive)	–
CN(CC(=O)Nc1ccc(F)cc1)C(=O)c1ccc(-c2ccc(Cl)cc2)o1	-54% (inactive)	–
CCc1cccc(CC)c1NC(=S)NCc1ccc2[nH]c(C)cc2c1	18.4% (inactive)	–
Cc1cccc(NC(=S)NCCc2ccc(Cl)cc2)c1C	-49.7% (inactive)	–
O=C(CC(n1cncn1)C(Cl)(Cl)Cl)c1ccc([N+](=O)[O-])cc1 (configuration not stated)	-84.2% (inactive)	–
CC(C)(COC(=O)Nc1ccccc1)COC(=O)Nc1ccccc1	-46.3% (inactive)	–
O=C(/C=C/c1ccc([N+](=O)[O-])o1)NNC(=O)c1ccc(F)cc1	-0.933% (inactive)	–
N#Cc1c(-c2cccs2)nc(SCC(=O)c2ccc(Br)cc2)[nH]c1=O	–	3.16 µM (active)
Cc1cc(C)c(S(=O)(=O)Nc2c(C)n(C)n(-c3ccccc3)c2=O)cc1[N+](=O)[O-]	-4.82% (inactive)	–
O=C(Nc1nnc(C2CC2)s1)c1cc(Cl)sc1Cl	-23.7% (inactive)	–
CCc1ccc(S(=O)(=O)N/N=C\c2ccc([N+](=O)[O-])o2)cc1	-23.4% (inactive)	–

Structure (SMILES)	activity, positive = more growth	Potency
Cc1nc2c(c(=O)n1Cc1ccco1)c1nc3ccccc3nc1n2Cc1ccccc1	3.74% (inactive)	–
O=C(N[C@@H](Cc1ccccc1)C(=O)OCc1ccccc1)c1nc[nH]c1C(=O)N[C@@H](Cc1ccccc1)C(=O)OCc1ccccc1	6.79% (inactive)	–
Cc1nc(-c2ccc(Cl)cc2)sc1C(=O)NN	–	3.55 µM (active)
COCCCn1c2nc3ccccc3nc2c2c(=O)n(Cc3ccc(Cl)cc3)c(C)nc21	-0.53% (inactive)	–
CCS(=O)(=O)Nc1ccc(C(=O)NCCSc2ccccc2)cc1	5.43% (inactive)	–
O=C(CCCN1C(=O)/C(=C/c2cccs2)SC1=S)Nc1ccc(O)cc1	-5.71% (inactive)	–
O=c1[nH]nc(CSCc2ccccc2Cl)[nH]1	-9.59% (inactive)	–
COc1cccc(-n2c(SCC(=O)NC3CCCCC3)nc3n[nH]c(C)c3c2=N)c1	–	3.16 µM (active)
COc1ccc(CN(C)C(=O)Cc2c[nH]c3ccccc23)c(OC)c1OC	-6.55% (inactive)	–
O=C1c2cccc(OCC(=O)N3N=C(c4cccs4)CC3c3ccc(F)cc3)c2CCN1Cc1ccccc1 (configuration not stated)	–	5.01 µM (active)
COc1ccc(C2CC(c3cccs3)=NN2C(=O)CCC(=O)O)cc1OC (configuration not stated)	19.5% (inactive)	–
O=[N+]([O-])c1ccc(NC(=S)N2CCN(c3ccccn3)CC2)cc1	-11.2% (inactive)	–
Cc1ccc(CNC(=O)C(=O)c2cn(CC(=O)N3CCCC3)c3ccccc23)cc1	1.2% (inactive)	–
COc1ccc(NC(=O)CSc2nc3ccccc3c(=O)n2C)cc1	2.09% (inactive)	–
COc1cc(CNCc2ccc(OC)c3ccccc23)cc(OC)c1OC	12.4% (inactive)	–
Cc1cccc(Nc2nc(-c3ccccc3)cs2)n1	-2.79% (inactive)	–
CCCCNC(=O)CCn1nc(-c2ccc(Cl)cc2)ccc1=O	-1.2% (inactive)	–
CN(Cc1cnccn1)C(=O)c1cc(COc2cccc(C(F)(F)F)c2)on1	-12.1% (inactive)	–
CCOC(=O)c1ccccc1N1C(=O)C2Sc3[nH]c(=O)sc3C(/C=C/c3ccccc3)C2C1=O (configuration not stated)	27% (inactive)	–
C[C@@]12C(=O)N(c3cccc(Br)c3)C(=O)N1[C@H](c1ccc(Cl)cc1)[C@@H]1C(=O)N(C3CCCCC3)C(=O)[C@@H]12	25.8% (inactive)	–
CCN1CCN(c2nc(Nc3cc(OC)ccc3OC)nc(Nc3cc(OC)ccc3OC)n2)CC1	-1.81% (inactive)	–
COc1cccc(OC)c1C(=O)Nc1nnc(C(C)C)s1	–	3.98 µM (active)
Cc1ccc(SCC(=O)c2sc(-c3ccccc3)nc2C)cc1	-13.1% (inactive)	–
COc1ccc(CNS(=O)(=O)c2ccc(NC(=O)N3CCCCC3)cc2)cc1	1.64% (inactive)	–
O=C(CN1C(=O)S/C(=C\c2ccccc2Cl)C1=O)NC1C=CS(=O)(=O)C1 (configuration not stated)	-12.7% (inactive)	–
COc1ccc(C=C(C#N)C#N)c(CSc2ccccn2)c1	-3.49% (inactive)	–
